These results are taken from PubChem BioAssay AID2685 (National Center for Advancing Translational Sciences (NCATS), 2010).

SMILES strings stand for the structures. Out of some 320,000 compounds screened, about 2,100 (0.66%) were called active. About 53% were inconclusive and are not listed. The call rests on the fitted dose curve; in most records, active means well fitted inhibition curve with a large enough effect in the signal ratio, with a control signal flat (not every such curve was filed as active); inconclusive means small, poorly fitted or top-dose-only effect, or effect the other way, or a change in a side signal; inactive means flat fitted curve, though single readings scatter; the % refers to the signal ratio. This excerpt belongs to a sample that is enriched for actives.
Potency means the concentration at half of the fitted maximal effect.

This experiment can be described thus: qHTS Assay for Lipid Storage Modulators in Drosophila S3 Cells.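 On cell number change: cells counted by Cell Tracker Red CMTPX staining in the red channel.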 On lipid storage change, negative = inhibition: on the % scale 0 is the no-effect control and ±100 the full control effect. To be noted: BODIPY lipid droplet fluorescence, 18-24 h, cells fed with added oleic acid; cell number change: measured here: cell count max response; series mostly up to 46.1 µM; lipid storage change, negative = inhibition: at the top concentration. The gist of the method:
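Drosophila S3 cells got compounds at several concentrations plus oleic acid (400 uM solution). Laser-scanning cytometry with 488 nm excitation read lipid droplets at 500-530 nm and cells at 575-640 nm. Percent activity was relative to 20 uM Triacsin C.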
In general terms: Quantitative high-throughput screening tests each substance at several concentrations.
In the case of `CCc1nn(C(CC)C(=O)NCc2cccc(OC)c2)c(=O)c2cc3occc3n12` (stereo unspecified), the molecule was called inactive.
In the case of `CCOC(=O)C1(Cc2cccc(Cl)c2)CCCN(C(=O)c2cc(C)n(C)n2)C1` (stereo unspecified), the “lipid storage change, negative = inhibition” value is -16% (inactive) and the cell number change amounted to 17.5%.
Turning to `Cc1ccc(NS(=O)(=O)c2cc(C(=O)O)ccc2Cl)c(C)c1`, the “lipid storage change, negative = inhibition” value is 6.34% (inactive) and the cell number change was found to be -3.54%.
Regarding `CN(C)c1cccc(C(=O)NCc2ccccc2Cl)c1`, the molecule was classed as inactive.
As for `CCOCCOc1cccc(C(=O)NC(c2ccccc2)C(C)C)c1` (stereo unspecified), the molecule was called inactive and the cell number change is 13.4%.
As to `CC1=C(C(=O)OCC(C)C)[C@]23C(=O)c4ccccc4[C@@]2(O1)OC(N)=C3C#N`, the “lipid storage change, negative = inhibition” value was 1.93% (inactive) and the cell number change was found to be -12%.
For `COc1ccc(CNC(=O)CN2C(=O)NC(C)(c3cccc(Br)c3)C2=O)cc1` (stereo unspecified), in that order: 11.7% (inactive) and 15.2%.
As to `Cc1ccc(Nc2cc(C)nc3ncnn23)c(Cl)c1`, the “lipid storage change, negative = inhibition” value was 13.2% (inactive) and the cell number change is 1.99%.
The like results for `CN1CCCN(C(=O)c2ccccc2Cl)CC1` were, in that order, -22.4% (inactive) and -6.61%.
The like results for `NC(=O)COc1c(-c2ccccc2)oc2ccccc2c1=O` were, in that order, 28.7% (inactive) and 0.203%.
Consider `COc1ccc(C(CC(=O)O)NS(=O)(=O)c2ccc(C)cc2)cc1` (stereo unspecified), for which the Potency was 2.91 µM (active) and the cell number change is 9.41%.
Turning to `CN(C)c1nc(N(C)C)nc(N2CCCCC2)n1`, the “lipid storage change, negative = inhibition” value is 21% (inactive) and the cell number change was 10.3%.
For `O=C(NCCCO)c1ccc2[nH]c3ccccc3c2c1`, in that order: 26.1% (inactive) and -15.6%.
For the molecule `CC(C(=O)Nc1cc(C(F)(F)F)ccc1N1CCOCC1)N1C(=O)C2CC=CCC2C1=O` (stereo unspecified), the Potency is 1.46 µM (active) and the cell number change is -1.98%.
Turning to `CC(C)(C)Cc1nnc(NS(=O)(=O)c2ccccc2)s1`, the molecule was called inactive and the cell number change was -0.602%.
As for `CN(C)S(=O)(=O)N1CCN(S(=O)(=O)N2CCOCC2)CC1`, the “lipid storage change, negative = inhibition” value was 0.943% (inactive) and the cell number change was determined as 6.09%.
In the case of `CCCCN(C(=O)CCC(=O)OCC(=O)NCc1ccccc1)c1c(N)n(CCC)c(=O)[nH]c1=O`, the call was inactive and the cell number change came out at -13.8%.
For `CN1CCN(c2ncnc3sc(-c4ccccc4)cc23)CC1`, the “lipid storage change, negative = inhibition” value is 15% (inactive) and the cell number change stood at 24.2%.
Take `Cc1cc2oc(=O)sc2cc1NS(=O)(=O)c1ccccc1`: the Potency was 7.31 µM (active) and the cell number change was 5.22%.
On to `CCOC(=O)c1c(-c2ccccc2)csc1NC(=O)/C(C#N)=C/c1ccc(OC)c(OC)c1`, for which the result was inactive and the cell number change is -0.159%.
In the case of `O=C(Cc1ccccc1)N/N=C/c1ccc[nH]1`, the “lipid storage change, negative = inhibition” value is 1.93% (inactive) and the cell number change was found to be 7.79%.
For the molecule `Cc1cccc(C)c1OCC(=O)N1CC2(C)CC1CC(C)(C)C2` (stereo unspecified), the result was inactive and the cell number change was 24%.
`CC(=O)NN1C(=O)c2ccccc2NC1c1cccc([N+](=O)[O-])c1` (stereo unspecified): the “lipid storage change, negative = inhibition” value was 0.744% (inactive) and the cell number change is -1.27%.
For `CN(C)c1ccc(C#Cc2ccc3cc(CCO)oc(=O)c3c2)cc1`, in that order: -0.121% (inactive) and 24%.
In the case of `Cc1ccc(C(=O)NCCn2cc(SCC(=O)Nc3cc(C)on3)c3ccccc32)cc1`, the call was inactive.
Turning to `CCn1c(CSc2nc3ccccc3s2)nnc1SCC(=O)NCC(=O)OC`, the Potency was 25.9 µM (active) and the cell number change is -13.2%.
On to `N#Cc1ccc(C[C@@H](NS(=O)(=O)c2ccc(C(=O)O)cc2)C(=O)O)cc1`, for which the “lipid storage change, negative = inhibition” value was 16.5% (inactive) and the cell number change was determined as 17.7%.
For `COc1ccc(NC(=O)C2CCCN2S(=O)(=O)c2ccc(F)cc2)cc1` (stereo unspecified), in that order: -17.7% [at 9.22 µM] (inactive) and -1.12%.
The like results for `O=C(c1ccc(F)cc1)C1CCN(C(=O)NCc2ccccc2)CC1` were, in that order, 12.7% (inactive) and 2.65%.
For `O=C(NC(Cc1c[nH]c2ccccc12)C(=O)O)c1ccc(F)cc1` (stereo unspecified), in that order: -8.21% (inactive) and -8.38%.
For the molecule `COc1ccc(NC(=S)N2CCC(C(=O)c3ccc(OC)cc3)CC2)cc1`, the result was inactive and the cell number change was -17.6%.
For the molecule `COC(=O)C(Cc1ccccc1)NC(=O)CNC(=O)c1sc2ccccc2c1Cl` (stereo unspecified), the Potency is 1.84 µM (active) and the cell number change was -4.58%.
In the case of `Cc1ccc(C)c(Cn2c3ccccc3c3cnn(CC(=O)NCc4ccccn4)c(=O)c32)c1`, the call was inactive and the cell number change was 21.8%.
With `CC(=O)NC1(C(F)(F)F)C(=O)Nc2c1c(=O)n(C)c(=O)n2C` (stereo unspecified), the “lipid storage change, negative = inhibition” value is -1.58% (inactive) and the cell number change is -13.1%.
The like results for `C=CCc1ccc(OCCCCNC2CCCC2)c(OC)c1` were, in that order, -10.2% [at 9.22 µM] (inactive) and -17.8%.
The like results for `CCOc1ccc(CCNC(=O)c2ccc(=O)[nH]c2)cc1OCC` were, in that order, 2.9% (inactive) and 0.381%.
For `Cc1ccc(CNC(=O)COC(=O)c2ccc(S(=O)(=O)NCc3ccco3)cc2)cc1`, in that order: 14.5% (inactive) and -0.995%.
Consider `CCOC(=O)N1CCN(C(=O)CSCC(=O)Nc2nc(-c3ccccc3)cs2)CC1`, for which the “lipid storage change, negative = inhibition” value is -4.18% (inactive) and the cell number change worked out at -8.7%.
With `O=C1C(=O)c2ccccc2C(O)=C1C1CCC(c2ccc(Cl)cc2)CC1` (stereo unspecified), the Potency was 4.11 µM (active) and the cell number change is -0.693%.
`COc1cccc(CC(NC(C)=O)C(=O)NC2CCN(C(=O)Nc3ccc(C)cc3)CC2)c1` (stereo unspecified): the “lipid storage change, negative = inhibition” value was -17.2% (inactive) and the cell number change is -3.63%.
Turning to `CN1C(C(=O)NCc2ccccc2)CC2Cn3c(nc4cc(Cl)c(Cl)cc43)C21` (stereo unspecified), the “lipid storage change, negative = inhibition” value was 14.4% (inactive) and the cell number change worked out at 23.6%.
Regarding `Cc1cc(/C=C2\SC(=S)N(Cc3ccco3)C2=O)c(C)n1-c1cccnc1`, the Potency was 23.1 µM (active).
On to `CCOc1ccc(N2C(=O)Cc3ccccc3C2=O)cc1`, for which the Potency is 29.1 µM (active) and the cell number change turned out to be 0.833%.
The like results for `Cc1ccc(-n2nc3c(=O)n(CC(=O)NCCCc4ccccc4)nc(C)c3c2C)cc1` were, in that order, 18.4 µM (active) and 21%.
Regarding `Cc1ccc2nc(SCC(=O)Nc3cccc(F)c3)nc(=O)n2c1`, the Potency is 4.11 µM (active) and the cell number change is 1.08%.
